Among the data in ChEMBL document CHEMBL1157539, “Thousands of chemical starting points for antimalarial lead identification” (Nature, 2010) are Inhibition values, retold here.

The test has as its system HepG2. In words: GSK_TCMDC: Percent inhibition of human HepG2 cell line. Test compounds present at 10uM. The format is functional.
As usually defined, the Inhibition is the share of the control response that was lost under treatment. In the case of `O=C(Nc1ccc(Br)c(C(F)(F)F)c1)c1cccc([N+](=O)[O-])c1`, the Inhibition was 24%. With `CN(C)C(CNC(=O)c1cc(-c2ccncc2)c(-c2ccc(Cl)c(O)c2)o1)c1ccccc1.O=C(O)C(F)(F)F` (stereo not drawn) the figure was 28%. Regarding `CCOC(=O)CNC(=O)c1cc(=O)c2ccccc2o1`, the Inhibition stood at 22%. With `Nc1nc(N)c2cc(Sc3ccc4ccccc4c3)ccc2n1` the figure was 66%.

On to `NS(=O)(=O)c1cccc(-c2ccc3c(O)ncnc3c2)c1`, for which the Inhibition amounted to 6%. With `CCCc1cc(N2CCC(N3CCCC3)CC2)nc(Nc2ccc(Cl)cc2)n1` the figure was 29%; with `CC(C)[C@H](NC(=O)c1ccc(O)c(-c2ccc(Cl)c(Cl)c2)c1)C(=O)NCCN(C)C`, 0%; with `COc1ccc2ncc(F)c(CCN3C4CCC3CC(NCc3cc5c(cn3)OCS5)C4)c2n1.Cl` (stereo not drawn), 15%.
